In PubChem BioAssay (EPA / NIEHS) one finds outcome data, which are given here for 40 molecules.

Results filed as inconclusive are left out. Calls of active or inactive are those of the source. The calls were made as follows: active = hit-call score of the fitted dose curve at least 0.9, where 1 is the maximum; inconclusive = response in the unintended direction; inactive = score below 0.9.

Chain of Androgen receptor (Homo sapiens) (P10275 whole entry, looked up, the tested form may be a part): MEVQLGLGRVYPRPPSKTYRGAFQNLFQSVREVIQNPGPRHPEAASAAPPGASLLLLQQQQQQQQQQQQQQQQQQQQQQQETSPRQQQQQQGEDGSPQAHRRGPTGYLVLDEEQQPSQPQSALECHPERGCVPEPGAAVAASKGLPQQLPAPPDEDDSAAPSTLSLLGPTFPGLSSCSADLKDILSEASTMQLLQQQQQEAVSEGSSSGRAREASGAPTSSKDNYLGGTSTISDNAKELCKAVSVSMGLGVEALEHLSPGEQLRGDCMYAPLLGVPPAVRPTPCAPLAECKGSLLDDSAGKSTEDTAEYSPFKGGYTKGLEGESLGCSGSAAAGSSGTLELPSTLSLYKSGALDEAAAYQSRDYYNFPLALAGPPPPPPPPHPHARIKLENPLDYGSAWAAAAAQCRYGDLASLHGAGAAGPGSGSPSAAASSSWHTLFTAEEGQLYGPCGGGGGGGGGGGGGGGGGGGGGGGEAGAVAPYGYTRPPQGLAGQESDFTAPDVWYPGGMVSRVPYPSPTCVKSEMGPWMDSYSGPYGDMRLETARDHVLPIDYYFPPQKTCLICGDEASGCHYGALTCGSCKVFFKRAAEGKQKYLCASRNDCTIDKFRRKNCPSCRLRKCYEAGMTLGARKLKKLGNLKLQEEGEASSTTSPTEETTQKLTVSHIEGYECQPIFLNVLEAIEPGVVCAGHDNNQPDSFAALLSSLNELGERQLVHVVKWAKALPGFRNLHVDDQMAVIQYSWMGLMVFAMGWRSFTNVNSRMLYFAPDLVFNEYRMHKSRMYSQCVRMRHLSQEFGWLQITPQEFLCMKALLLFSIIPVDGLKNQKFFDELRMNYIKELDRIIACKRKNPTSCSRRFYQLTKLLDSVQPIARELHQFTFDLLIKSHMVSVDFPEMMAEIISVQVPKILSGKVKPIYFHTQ

This assay addresses Androgen receptor (Homo sapiens) (UniProt P10275). The experiment in a line: ATG_AR_TRANS: Attagene TRANS-FACTORIAL HepG2 Assay for human Androgen Receptor (AR) (AID 2282973). To be noted: HepG2 Attagene TRANS-FACTORIAL AR reporter transcription. The method, boiled down:
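HepG2 cells transiently transfected with AR-Gal4 chimera and GAL4-UAS reporter units; chemical exposure 24 h. Reporter mRNA quantified by RT-PCR with fluorescent labelling and capillary electrophoresis; gain-of-signal fitted against DMSO.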
As to `O=Nc1ccc(Nc2ccccc2)cc1`, the molecule was classed as inactive.

With `CCCCCCCC(=O)OCCCCCC`, the molecule was called inactive.

For `c1ccc2c(c1)CCC2`, the molecule was called inactive.

In the case of `OCCCS`, the call was inactive.

Turning to `CCO[Si](C)(C)OCC`, the outcome was inactive.

Turning to `COc1cc(/C=C/C(=O)CC(=O)/C=C/c2ccc(O)c(OC)c2)ccc1O`, the call was inactive.

As for `O=C1CC2CC1C1CCCC21` (stereo not given), the call was inactive.

For the molecule `O=C(O)C(F)(F)C(F)(F)C(F)(F)F`, the result was inactive.

With `C=CC(=O)OCCOC1C2CCC1C1CC=CC12` (stereo not given), the call was inactive.

For `CCSC(=O)N(CC(C)C)CC(C)C`, the molecule was called inactive.

In the case of `O=c1cc(-c2ccccc2)oc2ccccc12`, the call was inactive.

With `C=CCOCC(CO)(CO)CO`, the outcome was inactive.

`COC(=O)c1cccnc1`: the molecule was called inactive.

In the case of `CC(=O)OC1CCCCC1`, the result was inactive.

Turning to `CCN(CC)c1ccc(C=O)cc1`, the molecule was called inactive.

As to `CC(C)(CO)COC(=O)C(C)(C)CO`, the molecule was called inactive.

Turning to `FC(F)(F)C(F)(F)C(F)(F)C(F)(F)C(F)(F)C(F)(F)C(F)(F)I`, the molecule was called inactive.

`O=C(Nc1ccccc1)c1cc([N+](=O)[O-])ccc1Cl`: the result was inactive.

`C=COCCCC`: the molecule was classed as inactive.

In the case of `CCC(C)(C)c1cc(O)c(C(C)(C)CC)cc1O`, the molecule was classed as inactive.

Regarding `CC(CO)c1ccccc1` (stereo not given), the outcome was inactive.

In the case of `CSc1ccc(O)cc1C`, the molecule was called inactive.

Turning to `CC(CC=O)CCCC(C)(C)O` (stereo not given), the result was inactive.

Turning to `CCCCNc1ccc(NCCCC)c2c1C(=O)c1ccccc1C2=O`, the result was inactive.

On to `c1ccc(-c2ccccc2-c2ccccc2)cc1`, for which the result was inactive.

Consider `CCCCCCOC(=O)c1ccccc1O`, for which the molecule was classed as inactive.

In the case of `CCOc1nc(F)cc2nc(S(=O)(=O)Nc3c(Cl)cccc3C(=O)OC)nn12`, the molecule was classed as inactive.

In the case of `Cc1cc(=O)n(-c2ccccc2)n1C`, the molecule was classed as inactive.

Regarding `COc1ccc(C(C)=O)cc1`, the outcome was inactive.

Consider `CC1=CC2C3C=CC(C3)C2C1C` (stereo not given), for which the molecule was called inactive.

`O=C[C@@H](O)[C@H](O)[C@H](O)CO`: the molecule was classed as inactive.

Take `CC(C)(C)NC(N)=O`: the molecule was called inactive.

On to `NNC(=O)c1cccc(C(=O)NN)c1`, for which the molecule was called inactive.

In the case of `CC(=O)C=O`, the result was inactive.

For the molecule `COc1cc(C=O)ccc1O`, the molecule was classed as inactive.

Turning to `COc1ccc(C)cc1N`, the molecule was classed as inactive.

For `COCC(C)N` (stereo not given), the outcome was inactive.

As for `OCCCCC(F)(F)C(F)(F)C(F)(F)C(F)(F)F`, the outcome was inactive.

Consider `O=C1CCCCCCCCCCCC(=O)OCCO1`, for which the call was inactive.

For the molecule `CCN(CC)c1ccc(C(=C2C=CC(=[N+](CC)CC)C=C2)c2ccc(S(=O)(=O)O)cc2S(=O)(=O)[O-])cc1`, the molecule was classed as inactive.
